The campaign covered roughly 96,000 compounds. About 200 (0.21%) were called active.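 How the source made its calls: active means inhibition at 2 µM at or above a set limit, the screen mean plus 3 SD (cut at about 24% in these data); inactive means the rest.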 For the sample, actives were picked, then their nearest neighbours and some compounds at random.
Target: Tyrosine-protein phosphatase non-receptor type 22 (Homo sapiens) (UniProt Q9Y2R2)
Experiment: blockers of human LYP enzyme activity – biochemical, DiFMUP fluorescence, 2 µM, primary screen (AID 640);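 further: 0% = DMSO with enzyme and 100% = enzyme fully blocked by orthovanadate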
Conditions: recombinant LYP catalytic domain, at 2 µM, active compounds read high

Sequence of Tyrosine-protein phosphatase non-receptor type 22 (Homo sapiens) (Q9Y2R2 whole entry, looked up): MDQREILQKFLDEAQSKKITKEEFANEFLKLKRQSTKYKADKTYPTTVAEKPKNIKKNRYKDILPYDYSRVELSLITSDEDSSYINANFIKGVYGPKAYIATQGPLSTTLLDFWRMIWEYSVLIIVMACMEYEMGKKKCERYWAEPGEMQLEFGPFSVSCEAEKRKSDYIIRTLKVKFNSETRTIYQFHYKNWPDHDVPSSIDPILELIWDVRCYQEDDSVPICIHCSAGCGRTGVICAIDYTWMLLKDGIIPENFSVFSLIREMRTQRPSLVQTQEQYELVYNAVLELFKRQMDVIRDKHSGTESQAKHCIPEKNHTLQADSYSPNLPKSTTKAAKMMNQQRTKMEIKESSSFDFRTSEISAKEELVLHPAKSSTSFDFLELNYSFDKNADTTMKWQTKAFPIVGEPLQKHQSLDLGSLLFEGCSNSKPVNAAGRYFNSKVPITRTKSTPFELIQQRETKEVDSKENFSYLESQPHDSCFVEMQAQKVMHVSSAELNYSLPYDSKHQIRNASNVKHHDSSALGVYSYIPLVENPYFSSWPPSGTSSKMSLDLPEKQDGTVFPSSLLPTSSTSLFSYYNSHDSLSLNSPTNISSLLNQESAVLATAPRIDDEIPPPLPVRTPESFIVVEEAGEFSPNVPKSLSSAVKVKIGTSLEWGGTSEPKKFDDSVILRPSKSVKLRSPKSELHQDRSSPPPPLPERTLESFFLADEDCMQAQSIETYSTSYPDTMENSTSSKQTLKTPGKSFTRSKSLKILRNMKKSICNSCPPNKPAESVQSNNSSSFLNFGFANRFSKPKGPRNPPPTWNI

Structure (SMILES) | inhibition
Cc1cccc(-n2ncc(C#N)c2-n2cccc2)c1 | -13.4% (inactive)
COC(=O)c1c(CCl)noc1C(=O)NC(C)C | -0.4% (inactive)
COc1ccc(/C=N/Nc2nc3ccccc3c(=O)[nH]2)cc1 | 2.7% (inactive)
COc1ccc(-c2noc(CSc3ccc(C)cc3)n2)cc1 | 6.7% (inactive)
CC(C)(C)c1ccc(C(=O)NCC(=O)OCN2C(=O)c3ccccc3C2=O)cc1 | -8.4% (inactive)
CCOCCCNC(=O)C(NC(=O)c1ccc(=O)[nH]c1)c1ccc(C)cc1 (stereo not given) | 3% (inactive)
COC(=O)CNS(=O)(=O)c1ccc(OC)cc1 | -2.1% (inactive)
Cn1c(=O)c2c(SCC(=O)N3CCOCC3)nc(C3CC3)nc2n(C)c1=O | 4% (inactive)
COc1cc(OC)cc(-c2cc3nc(C4CCN(C(=O)OC(C)(C)C)CC4)cc(=O)n3[nH]2)c1 | -4.9% (inactive)
CCn1nccc1C(=O)Nc1ccc(Cl)c(Cl)c1 | -0.3% (inactive)
Cc1ccc(OCC(=O)N/N=C\c2ccco2)c(C)c1 | -4.2% (inactive)
Cc1cccc(NC(=O)N(Cc2cc3cc(C)cc(C)c3[nH]c2=O)CC2COCCO2)c1 (stereo not given) | 2.6% (inactive)
Cc1noc(COc2ccccc2OCc2onc(C)c2Cl)c1Cl | -6.2% (inactive)
COc1ccc2oc(=O)c(C(=O)NCc3ccccn3)cc2c1 | -1.3% (inactive)
O=C(c1cccc2ccccc12)N1CCN(c2ccccc2F)CC1 | -10.2% (inactive)
COc1ccc(Oc2c(Cl)cnn(-c3ccccc3)c2=O)cc1 | -10.1% (inactive)
CCOC(=O)C(Sc1ncc(C#N)c(N)n1)C(C)C (stereo not given) | 4.5% (inactive)
CCCCN(CC)CCCNC(=O)CS(=O)(=O)Cc1nc(-c2cccc(OC)c2)oc1C | 4.8% (inactive)
COc1ccc(CNCCCO)cc1OC | 2.8% (inactive)
COc1ccc(NC(=O)CSc2nc(N)c(-c3ccccc3)c(=O)[nH]2)cc1 | -3.5% (inactive)
O=C(c1cccc(F)c1)N1CCN(c2ccc([N+](=O)[O-])c(N3CCCCC3)c2)CC1 | 8.1% (inactive)
CCOc1c2ccc(C(=O)NCc3ccc4c(c3)OCO4)cc2nn1C | -4.3% (inactive)
CSc1cc(C)n(-c2ccccc2C)c(=S)c1C(C)=O | -1.3% (inactive)
CCSc1nc(-c2ccc(OC)cc2)cc(-c2ccc(OC)cc2)c1C#N | -15.9% (inactive)
Cc1ccc(S(=O)(=O)N(CC(=O)N2CCc3ccccc3C2)c2cccc(Cl)c2)cc1 | 4.6% (inactive)

Structure (SMILES) | inhibition
COc1ccc(/C(O)=C2/C(=O)C(=O)N(CC3CCCO3)C2c2ccc(OC)c(OC)c2)cc1 (stereo not given) | -1.4% (inactive)
O=C(Nc1ccccc1C(=O)NCCCn1ccnc1)c1ccc(Cl)cc1Cl | 4.3% (inactive)
Cc1cc(S(=O)(=O)NC2CCCCC2)ccc1OCC(=O)NCc1cccnc1 | -9.7% (inactive)
COC(=O)c1nc2ccccc2s1 | -12% (inactive)
CCOc1cc(C(=O)Nc2c(C)ccc3nsnc23)cc(OCC)c1OCC | -14.9% (inactive)
CCOC(=O)C1=C(CSc2nnnn2C)N(C)C(=O)NC1c1ccccc1 (stereo not given) | 6.4% (inactive)
Cc1cc([N+](=O)[O-])c(NC2CCCCC2)c([N+](=O)[O-])c1 | 6.5% (inactive)
O=C(CCl)NNc1cccc(Cl)n1 | 2.9% (inactive)
O=C(NCc1ccco1)C1(c2ccc(Cl)cc2)CCCC1 | -8.9% (inactive)
O=c1onc(-c2cccs2)n1Cc1ccccc1 | 6.3% (inactive)
CCOC(=O)c1cnc(SCC(=O)Nc2cccc(OC)c2)nc1N | -12.3% (inactive)
Cc1oc(-c2ccccc2Cl)[n+]([O-])c1C | -4.8% (inactive)
CCC(C)NC(=O)CSC1=Nc2ccccc2C2=NC(CCC(=O)NCc3ccco3)C(=O)N12 (stereo not given) | 6.7% (inactive)
O=C1CSC(c2ccc(Cl)cc2)N1 (stereo not given) | -5.4% (inactive)
Cc1ccc(OCC(=O)Nc2cccc3c2CCCC3)cc1C | 10% (inactive)
COc1ccccc1NC(=O)CSc1nnc(C)n1CC1CCCO1 (stereo not given) | -14.6% (inactive)
COc1ccc(-n2c(C)csc2=S)cc1 | -3.8% (inactive)
O=C(CNC(=O)OCc1ccccc1)Oc1cc2oc(=O)cc(-c3ccccc3)c2cc1Cl | 7.8% (inactive)
CC(C)(C)c1cc(=O)n2c(nc3ccccc32)[nH]1 | 16.2% (inactive)
CCCCc1nnc(NC(=O)CS(=O)(=O)Cc2ccccc2)s1 | 3.6% (inactive)
COCCN(C(=O)c1ccco1)c1nnc(-c2ccc(OC)cc2)s1 | 10.8% (inactive)
Cn1nc(C(F)(F)F)c2cc(NC(=O)OCC(C)(C)C)sc21 | -3.4% (inactive)
O=C(CSc1nnc(-c2cccs2)n1Cc1ccccc1)N1CCc2ccccc2C1 | -1.7% (inactive)
C=CCN1C(=O)C(Cc2cccc(Cl)c2)S/C1=N/N=C/c1ccco1 (stereo not given) | 8.9% (inactive)
C=CCOc1c2ccc(C(=O)N(CC)c3ccc(OC)cc3)cc2nn1C | 1.1% (inactive)

Structure (SMILES) | inhibition
Cc1cnc(NC(=O)C2CCCC2)s1 | -5.5% (inactive)
c1ccc(CC2CCN(c3nc4ccccc4n4cnnc34)CC2)cc1 | 7.3% (inactive)
CC(C)c1nc(-c2ccccn2)no1 | 4% (inactive)
CCCCNC(=O)C1(c2ccc(OC)cc2)CCOCC1 | 6.4% (inactive)
c1ccc(-c2ccnc3nc(-n4cccc4)nn23)cc1 | 9.9% (inactive)
CCNc1nc(NC(C)C)nc(OCCOC(=O)c2ccccc2)n1 | -0.4% (inactive)
CNc1nc(SC)nc(N(C#N)CC(=O)OC)n1 | -3.4% (inactive)
Cc1ccc(NC(=O)CSCC(=O)N2CCOCC2)cc1 | -3.1% (inactive)
Cc1ccc(-n2c(C)cc(/C=N/Nc3ccc([N+](=O)[O-])cn3)c2C)c(C)c1 | 11.5% (inactive)
Brc1ccc(-c2nnc(-c3ccccc3)o2)o1 | -8.3% (inactive)
Nc1c(-c2cccc(Cl)c2)cnn1-c1cccc([N+](=O)[O-])c1 | -9.9% (inactive)
CC1=NN(C(C)C)C(=O)C1 | 1.5% (inactive)
Cn1cc([N+](=O)[O-])c(C(=O)Nc2ccc3c(c2)OCCO3)n1 | 3.8% (inactive)
O=C1CCCC2=C1C(c1ccccc1)n1c(s/c(=C/c3cccc(F)c3)c1=O)=N2 (stereo not given) | 3.1% (inactive)
Cc1csc2ncc(C(=O)N(Cc3ccccc3)c3ccccn3)c(=O)n12 | -3.8% (inactive)
O=S(=O)(N/N=C\c1cccn1-c1ccccc1)c1ccc2ccccc2c1 | -4.4% (inactive)
CC(C)(C)C(=O)Nc1ccc(C(=O)N/N=C/c2ccccc2OC(=O)c2ccc(Cl)cc2Cl)cc1 | 13% (inactive)
CC(=O)NC1(c2cccc(F)c2)CCN(CC(=O)NC(C)C)CC1 | -6.7% (inactive)
Cc1ccc(OCC(=O)N/N=C/c2ccncc2)cc1 | 10.7% (inactive)
CCCCN1C(=O)/C(=C2/C=CC=CN2C)SC1=S | -5.6% (inactive)
CC(=O)c1cnc(SCCN2C(=O)c3ccccc3C2=O)nc1C | -4.7% (inactive)
Cc1ccc(CN2CCN(/N=C/c3ccco3)CC2)c(C)c1 | 6.2% (inactive)
COc1cccc(-c2nnc(NC(=O)c3ccc(S(=O)(=O)N(CC(C)C)CC(C)C)cc3)o2)c1 | 24.4% (active)
CC(C)C(NC(=O)c1ccc(Cl)cc1)C(=O)O (stereo not given) | 0.8% (inactive)
Cc1cc2nc(SCCN3CCOCC3)[nH]c2cc1C | -1% (inactive)

Structure (SMILES) | inhibition
Oc1ccc2ccc3cccc[n+]3c2c1 | 2.8% (inactive)
CNC(=O)c1nnc(Cc2ccc(Cl)cc2)o1 | -2.1% (inactive)
CCNC(=S)N1CCN(C(=O)c2ccco2)CC1 | -9.6% (inactive)
COC(=O)CNC(c1ccccc1Cl)c1cc(Br)ccc1NC(=O)CCN1CCOCC1 (stereo not given) | 7.7% (inactive)
CC1CCc2c(nc3ncnn3c2Nc2ccc(OC(F)(F)F)cc2)C1 (stereo not given) | 16.7% (inactive)
C=CCn1c(-c2ccc(Cl)cc2)ccc(C#N)c1=O | 8.4% (inactive)
COCc1cc(C(C)=O)ccc1OC | 7.3% (inactive)
COc1ccc(/C(O)=C2\C(=O)C(=O)N(Cc3ccco3)C2c2ccc(OC)cc2OC)cc1 (stereo not given) | 3% (inactive)
Cc1nc2cc(NC(=O)NCc3ccccc3)ccc2o1 | -5.6% (inactive)
Fc1ccccc1COc1ccccc1CNCc1ccncc1 | 4.4% (inactive)
CCOC(=O)c1c(C)nc2c(c1C)c(=O)oc1ccccc12 | -31.8% (inactive)
Cc1sc2nc(SCC(N)=O)n(C)c(=O)c2c1C | -1% (inactive)
CS(=O)(=O)N(CC(=O)Nc1ccc(Cl)c(Cl)c1)C1CCCCC1 | -10% (inactive)
Cc1ccc(-c2nc3ccccc3[nH]2)cc1NC(=O)c1sc2ccccc2c1Cl | 24.6% (active)
Cc1cc(-n2nc(C)cc2C)n2nc(C)c(-c3ccccc3)c2n1 | -2.6% (inactive)
COc1ccc(Cc2nnc(SCC(=O)c3cccc([N+](=O)[O-])c3)n2C)cc1 | 15.2% (inactive)
O=C(NCCCCc1ccccc1)C1CC(c2ccc([N+](=O)[O-])cc2)=NO1 (stereo not given) | -3.2% (inactive)
COc1ccc([N+](=O)[O-])cc1C1NN=C(c2cccc3ccccc23)S1 (stereo not given) | 10.1% (inactive)
Cc1nnc(NC(=O)Nc2ccc(Cl)c(Cl)c2)s1 | 24.4% (active)
Cc1cc(Cl)c(S(=O)(=O)N(C)C)cc1OCC(N)=O | -3.7% (inactive)
C=CCOC(=O)C1=C(C)NC(SCC(=O)OCC)=C(C#N)C1c1ccc(C)cc1 (stereo not given) | -1.5% (inactive)
COc1ccc(CN2CCn3ncc(C(=O)Nc4ccc(Cl)cc4Cl)c3C2=O)cc1 | -3.3% (inactive)
CN1CCCN(S(=O)(=O)c2ccc3c(c2)OCCO3)CC1 | 14.9% (inactive)
CCOC(=O)c1ccc(COC(=O)CCc2nc(-c3ccccc3)c(-c3ccccc3)o2)cc1 | 10.3% (inactive)
Cc1cc2c(cc1C)N(C(=O)CN1C(=O)c3ccccc3C1=O)C(C)(C)c1ssc(=S)c1-2 | 2.3% (inactive)

From PubChem BioAssay AID640 (Columbia University Molecular Screening Center, 2007)
